Results reported in PubChem BioAssay (NCATS).
Records with an inconclusive call do not appear. Active and inactive are the calls of the source. Calls follow the shape of the dose curve; as a rule, active = well fitted inhibition curve with a large enough effect; inconclusive = small, poorly fitted or top-dose-only effect; inactive = no such curve, though single readings can be large or run the other way.

Tests used:
[1] = biological target: Cytochrome P450 2C9 (Homo sapiens) (UniProt P11712); assay: qHTS Assay for Inhibitors and Substrates of Cytochrome P450 2C9 (AID 883); also: nearly all actives have a fitted effect of over 60% in size
Cytochrome P450 2C9 (Homo sapiens), sequence (P11712 whole entry, looked up): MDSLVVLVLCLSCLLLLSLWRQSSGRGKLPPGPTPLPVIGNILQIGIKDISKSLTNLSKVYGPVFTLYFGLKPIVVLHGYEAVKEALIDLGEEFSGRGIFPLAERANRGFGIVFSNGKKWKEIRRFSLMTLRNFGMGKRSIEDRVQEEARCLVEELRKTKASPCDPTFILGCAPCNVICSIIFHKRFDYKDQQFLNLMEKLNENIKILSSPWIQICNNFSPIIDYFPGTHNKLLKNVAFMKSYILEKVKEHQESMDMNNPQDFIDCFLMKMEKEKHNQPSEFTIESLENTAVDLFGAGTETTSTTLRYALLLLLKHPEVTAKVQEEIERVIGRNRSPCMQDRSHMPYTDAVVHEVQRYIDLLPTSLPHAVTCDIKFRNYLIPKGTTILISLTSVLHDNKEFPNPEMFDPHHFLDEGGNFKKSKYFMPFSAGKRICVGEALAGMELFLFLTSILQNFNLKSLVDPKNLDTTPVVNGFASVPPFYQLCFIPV
In short: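 Luminescent read-out of deoxyluciferin hydroxylation, normalized to 57uM sulphaphenazole (AC100). Reaction: 10nM enzyme, 100uM Luciferin-H (equal to KM), 25mM KPO4, 10 min compound preincubation, then 60 min with NADPH regeneration, both at 37C.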

[2] = biological target: Cytochrome P450 3A4 (Homo sapiens) (UniProt P08684); assay: qHTS Assay for Inhibitors and Substrates of Cytochrome P450 3A4 (AID 884); also: series mostly up to about 57 µM; nearly all actives have a fitted effect of over 50% in size
Cytochrome P450 3A4 (Homo sapiens), sequence (P08684 whole entry, looked up): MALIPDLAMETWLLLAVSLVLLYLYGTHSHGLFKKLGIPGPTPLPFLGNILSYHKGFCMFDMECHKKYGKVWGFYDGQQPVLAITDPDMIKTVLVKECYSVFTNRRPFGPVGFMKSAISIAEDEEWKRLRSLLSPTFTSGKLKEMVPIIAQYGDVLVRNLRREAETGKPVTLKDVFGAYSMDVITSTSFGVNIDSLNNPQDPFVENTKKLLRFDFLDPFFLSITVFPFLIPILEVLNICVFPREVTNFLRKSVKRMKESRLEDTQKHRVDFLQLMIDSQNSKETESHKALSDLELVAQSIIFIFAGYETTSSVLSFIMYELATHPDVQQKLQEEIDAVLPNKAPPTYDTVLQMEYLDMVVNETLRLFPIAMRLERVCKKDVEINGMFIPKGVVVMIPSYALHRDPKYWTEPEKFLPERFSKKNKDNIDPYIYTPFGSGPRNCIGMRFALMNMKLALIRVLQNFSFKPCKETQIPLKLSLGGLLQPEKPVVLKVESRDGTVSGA
In short: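 Luminescent readout of luciferin produced by CYP3A4 (20 nM) dealkylation of Luciferin-PPXE, 25 uM (its KM). NADPH-driven reaction ran 60 min at RT after 10 min compound preincubation; data scaled to 57 uM ketoconazole as 100% inhibition.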

[3] = biological target: Cytochrome P450 2D6 (Homo sapiens) (UniProt P10635); assay: qHTS Assay for Inhibitors and Substrates of Cytochrome P450 2D6 (AID 891);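 also: luciferin methyl ether substrate demethylated by CYP2D6 with NADPH regeneration; nearly all actives have a fitted effect of over 60% in size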
Cytochrome P450 2D6 (Homo sapiens), sequence (P10635 whole entry, looked up): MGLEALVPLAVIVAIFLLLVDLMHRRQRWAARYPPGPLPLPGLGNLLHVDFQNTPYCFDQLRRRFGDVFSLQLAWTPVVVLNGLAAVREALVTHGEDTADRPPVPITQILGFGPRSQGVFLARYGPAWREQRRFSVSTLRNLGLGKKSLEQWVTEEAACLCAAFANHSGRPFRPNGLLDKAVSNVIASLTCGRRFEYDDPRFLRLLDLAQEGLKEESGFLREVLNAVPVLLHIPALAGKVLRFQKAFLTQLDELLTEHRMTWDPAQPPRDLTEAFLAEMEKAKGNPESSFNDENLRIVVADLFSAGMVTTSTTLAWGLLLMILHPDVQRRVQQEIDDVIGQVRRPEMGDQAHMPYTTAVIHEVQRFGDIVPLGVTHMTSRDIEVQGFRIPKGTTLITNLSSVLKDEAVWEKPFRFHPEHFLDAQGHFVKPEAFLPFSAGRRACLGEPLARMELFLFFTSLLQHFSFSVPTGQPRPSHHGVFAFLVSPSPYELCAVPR
In short: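 Luminescent read-out of luciferin formed by 5 nM human CYP2D6 demethylating 30 uM Luciferin-ME EGE (Km level) over 60 min at room temperature after NADPH regeneration addition. Data normalized to full inhibition by 1.43 uM quinidine.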

[4] = biological target: Cytochrome P450 2C19 (Homo sapiens) (UniProt P33261); assay: qHTS Assay for Inhibitors and Substrates of Cytochrome P450 2C19 (AID 899); also: nearly all actives have a fitted effect of over 60% in size
Cytochrome P450 2C19 (Homo sapiens), sequence (P33261 whole entry, looked up): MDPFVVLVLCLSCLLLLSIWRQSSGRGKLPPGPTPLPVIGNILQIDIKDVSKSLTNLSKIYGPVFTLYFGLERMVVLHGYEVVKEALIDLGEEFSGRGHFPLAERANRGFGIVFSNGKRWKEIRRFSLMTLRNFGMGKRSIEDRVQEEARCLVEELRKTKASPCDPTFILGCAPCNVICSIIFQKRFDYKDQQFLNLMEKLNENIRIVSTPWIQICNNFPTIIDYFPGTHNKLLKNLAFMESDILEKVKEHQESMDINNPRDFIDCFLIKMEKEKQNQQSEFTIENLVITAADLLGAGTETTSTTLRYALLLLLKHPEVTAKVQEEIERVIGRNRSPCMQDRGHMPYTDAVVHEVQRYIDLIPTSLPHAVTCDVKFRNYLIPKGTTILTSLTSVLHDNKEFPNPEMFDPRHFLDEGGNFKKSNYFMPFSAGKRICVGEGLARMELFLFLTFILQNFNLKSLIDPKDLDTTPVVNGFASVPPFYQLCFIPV
In short: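 Luminescence readout of luciferin formed from 10uM Luciferin-H EGE (KM level) by 5 nM CYP2C19 in 50mM KPO4. 60 min NADPH-driven reaction at 37C after 10 min compound preincubation; data scaled to 57uM ketoconazole inhibition.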
% is scaled to controls: 0 for no effect and ±100 for the full control effect.

C=CCc1cccc(C2NC(C(=O)O)CCC2C)c1 (configuration not stated)
inactive: Potency [1] | activity change, negative = inhibition [2] -20.1% [at 11.4 µM] | Potency [3] | Potency [4]

CC(=O)OCC1OC(C#Cc2ccccc2)C=CC1O (configuration not stated)
inactive: Potency [1] | activity change, negative = inhibition [2] -14.6% [at 11.4 µM] | Potency [3] | Potency [4]

CC(=O)Nc1ccc(C2NC(C(=O)O)CCC2C)cc1 (configuration not stated)
inactive: Potency [1] | activity change, negative = inhibition [2] -21% [at 11.4 µM] | Potency [3] | Potency [4]
